HP1b chromo inh: blocks HP1-beta chromodomain binding to methylated histone tails; P83916; AlphaScreen HP1-beta / biotin-H3K9me3 peptide binding; Potency, µM (highest dose often 114 µM), inactives show top-dose activity change, negative = inhibition, most hits filed as inhibitors; actives 0.56% (n = 390,000); further: potency means the concentration at half of the fitted maximal effect; nearly all actives have a fitted effect of over 70% in size
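AlphaScreen: HP1-beta (50 nM) preformed 30 min with biotin-H3(1-18)K9me3 peptide (50 nM) in PBS pH 7.4, 0.01% Tween-20. Compound added for 30 min at RT, then streptavidin donor/nickel chelate acceptor beads (10 ug/mL) for 30 min.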
PLK1 PBD inh: PLK1 (human) polo-box domain binding inhibition | P53350 | Plk1 PBD binding of FITC phosphopeptide, fluorescence polarization | Potency, µM, for the others: max response, negative = inhibition, actives largely listed as inhibitors | actives 2.8% (n = 360,000); further: potency means the concentration at half of the fitted maximal effect; series mostly up to about 57 µM; on the % scale 0 is the no-effect control and ±100 the full control effect; nearly all actives have a fitted effect of over 65% in size
Target sequence (P53350 whole entry, looked up, the tested form may be a part): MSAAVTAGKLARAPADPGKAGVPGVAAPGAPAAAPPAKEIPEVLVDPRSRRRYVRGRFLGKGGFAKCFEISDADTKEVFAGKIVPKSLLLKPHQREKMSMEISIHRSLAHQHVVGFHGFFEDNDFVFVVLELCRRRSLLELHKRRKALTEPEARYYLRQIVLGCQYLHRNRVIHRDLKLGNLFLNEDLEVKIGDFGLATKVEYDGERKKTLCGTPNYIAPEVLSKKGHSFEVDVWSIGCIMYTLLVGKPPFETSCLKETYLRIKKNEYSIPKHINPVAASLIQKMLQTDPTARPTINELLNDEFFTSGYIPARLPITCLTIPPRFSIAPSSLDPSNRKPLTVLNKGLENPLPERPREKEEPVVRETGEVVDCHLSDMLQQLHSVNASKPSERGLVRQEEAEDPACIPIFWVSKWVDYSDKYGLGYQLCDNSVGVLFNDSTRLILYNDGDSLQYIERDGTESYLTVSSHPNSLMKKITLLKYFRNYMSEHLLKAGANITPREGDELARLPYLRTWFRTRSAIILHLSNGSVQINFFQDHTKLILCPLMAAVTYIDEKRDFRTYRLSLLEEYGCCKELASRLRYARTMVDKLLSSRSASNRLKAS
KAT2A inh: GCN5L2 (KAT2A) acetyltransferase inhibition | Q92830 | actives 0.21% (n = 390,000) | Potency, µM (top dose mostly 58.9 µM), without a hit: at the top dose activity change, negative = inhibition, actives largely listed as inhibitors | GCN5L2 HAT assay, ThioGlo1 CoA-SH fluorescence; further: potency means the concentration at half of the fitted maximal effect; on the % scale 0 is the no-effect control and ±100 the full control effect
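GCN5L2 (20nM final) in 50mM HEPES, 0.1mM EDTA pH 7.5, 0.01% Tween-20 was preincubated 15 min at room temperature with compound, then given ThioGlo1 (50uM), H3(1-25) peptide (75uM) and acetyl-CoA (70uM); CoA-thiol fluorescence (Ex340/Em540) was read at 0 and 20 min.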
JMJD2A Tudor inh: inhibitors of human JMJD2A Tudor domain. O75164. AlphaScreen JMJD2A-Tudor / H3K4me3 peptide binding. Potency, µM (doses to about 114 µM), inactives show at the top dose activity change, negative = inhibition, most hits filed as inhibitors. actives 4.4% (n = 390,000); further: potency means the concentration at half of the fitted maximal effect; on the % scale 0 is the no-effect control and ±100 the full control effect; nearly all actives have a fitted effect of over 50% in size
BAZ2B inh: BAZ2B (human) inhibition | Q9UIF8 | AlphaScreen BAZ2B-H3K14Ac peptide displacement | Potency, µM (top dose mostly 114 µM), for inactives: at the top dose activity change, negative = inhibition, usual class: inhibitors | actives 4.4% (n = 360,000) | AID 504333; further: potency means the concentration at half of the fitted maximal effect; on the % scale 0 is the no-effect control and ±100 the full control effect; nearly all actives have a fitted effect of over 60% in size
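Protein-peptide AlphaScreen: BAZ2B 50 nM, b-H3K14Ac 50 nM, 1x PBS pH 7.4 + 0.01% Tween-20. Preincubation 30 min RT; cpd 30 min RT (top 110 uM); beads 20 min RT, light-protected.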
PI5P4K alpha inh: inhibitors of human PI5P4K alpha; PI5P4Kalpha enzyme, ADP-Glo luminescence, 60 min; stronger effect = lower value; max response, %; actives 1.2% (n = 330,000); AID 652105; active means max response of -50% or lower; inconclusive means between -30% and -50%; inactive means -30% or higher; further: value at the top dose of about 77 µM; on the % scale 0 is the no-effect control and ±100 the full control effect
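qHTS, 1536-well: enzyme/substrate mix, compound by pin tool, 5 microM ATP final; RT 60 min; ADP-Glo reagents 1 (45 min) then 2 (30 min); luminescence.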
The depositor's hits bear a star; ? = inconclusive; . = not tested or not shown; [ ] = another dose, or the depositor's remark. Sampled rows, rich in hits. Any-hit rate of the full collection: about 7%. Unless noted, the call rests on the fitted dose curve; in most records, active means well fitted curve in the direction sought with a large enough effect; inconclusive means small, poorly fitted or top-dose-only effect, or another doubt; inactive means no such curve, though single readings can be large; an effect the other way counts as inactive or inconclusive.

SMILES	HP1b chromo inh	PLK1 PBD inh	KAT2A inh	JMJD2A Tudor inh	BAZ2B inh	PI5P4K alpha inh
CCc1cc2c(SCC(=O)N3CC(=O)Nc4ccccc43)ncnc2s1	-14%	27µM*	0%	-36%	-7%	-28
Cc1ccc(NC(=O)COC(=O)C2CC3C=CC2C3)cc1S(=O)(=O)N1CCCCC1 (stereo not drawn)	9%	21µM*	35%	56µM*	8%	-11
Cc1ccc(N=C2C(=O)Nc3ccc(C)c(Br)c32)cc1	-18%	-13%	-4%	?	?	0
CCCCCC[n+]1c(-c2ccccc2)csc1Nc1ccccc1	17%	5%	8%	-11%	18µM*	23
Cc1csc(NC(=O)CCNC(=O)c2ccc([N+](=O)[O-])cc2)n1	4%	-9%	-19%	-5%	-9%	-3
COc1cc(NC(=O)C(Cc2ccccc2)NS(=O)(=O)c2cccs2)cc(OC)c1 (stereo not drawn)	12%[57 µM]	.	2%	-18%	3%	.
COC(=O)[C@@]12CCCN1[C@H](c1ccc(-c3ccc(F)cc3)cc1)[C@H]1C(=O)N(C)C(=O)[C@H]12	33%	9%	-18%	-28%	71µM*	4
CCOc1ccc(C(=S)NC2CCCCC2)cc1OC	?	9.5µM*	1%	?	-5%	.
CCOC(=O)C(NCCCO)c1ccccc1 (stereo not drawn)	?	-8%	1%	2.5µM*	-22%	.
O=C(CN1CCOCC1)N/N=C/c1c(O)ccc2ccccc12	52%	-4%	-1%	-12%	45µM*	0
C=CCn1c(C)nnc1SCC(=O)Nc1oc(C)c2c(C)n[nH]c(=O)c12	37%	-10%	-4%	-3%	25%	0
Cc1ccc(C=C2C(=O)c3ccccc3C2=O)o1	?	-25%	-2%	?	40µM*	?
S=c1[nH]nc(C2CCCCC2)n1/N=C/c1ccncc1	-15%	-23%	-6%	5µM*	-15%	-7
CCCNC(=O)C1(C)CCN1C(=O)C/C=C/c1ccccc1 (stereo not drawn)	.	-7%	.	.	.	3
C1=C(c2cc3ccccc3cn2)CCCC1	87%	-13%	0%	59%	.	2
CC(=O)Nc1ccc(NC(=O)COC(=O)c2ccccn2)cc1	36%	-9%	19%	-5%[57.1 µM]	50µM*	2
CN1CCN(CC#CC(C)(O)C2CC3C=CC2C3)CC1 (stereo not drawn)	22%	-6%	1%	50µM*	?	-10
Cc1ccc(S(=O)(=O)N2[C@@H](c3ccccc3)C(C(=O)O)=CC[C@H]2c2ccc(Cl)cc2)cc1	11%	24µM*	-4%	-35%	-9%	0
Cc1[nH]n(-c2ccccc2)c(=O)c1C=Nc1ccc2[nH]c(=O)[nH]c2c1	24%	-14%	-10%	-2%	2%	7
COCC(=O)N1CCC2(CC1)CN(Cc1cc(C(F)(F)F)cc(C(F)(F)F)c1)C2	.	.	-4%	.	.	.
CC1=CC(C)(C)n2c(O)c(N=N)c3c(C)ccc1c32	-16%[57 µM]	-25%	-12%	45µM*	?	25
COc1ccc2c3c(c(=O)oc2c1)C1O[C@](CCCCN2C(=O)c4ccccc4C2=O)(Cc2cc(OC)c(OC)cc21)O3	.	.	-1%[12.7 µM]	.	-13%[22.9 µM]	.
NC(=S)N/N=C/c1ccc(-c2ccccc2)o1	14%	-9%	-8%	-35%	?	1
CCC(=O)N1CCc2cc(Br)cc(S(=O)(=O)N3CCC(C(=O)NC(C)C)CC3)c21	-13%	-9%	0%	-23%	-8%	0
CCOC(=O)C1=C(O)c2ccccc2C(=O)/C1=C\c1ccc(CC)cc1	-71%	3µM*	-15%	22µM*	20µM*	.
SMILES	HP1b chromo inh	PLK1 PBD inh	KAT2A inh	JMJD2A Tudor inh	BAZ2B inh	PI5P4K alpha inh
CCOC(=O)C1=C(C)N(CCCC(=O)O)C(=O)NC1c1ccc(Cl)cc1Cl (stereo not drawn)	58%	-4%	-10%	1%	1%	-98*
CC1=CC2=NC(=O)CC(C)(C(=O)N(CC(=O)NC3CCCC3)c3ccccc3C)N2C=C1 (stereo not drawn)	-1%	30µM*	7%	7%[11.4 µM]	-15%	-5
Cc1ccc(S(=O)(=O)Nc2ccccc2NS(=O)(=O)c2ccc(C)cc2)cc1	.	-15%	.	.	.	0
COc1ccc(C=C2c3ccccc3C(=O)c3ccccc32)c(OC)c1	.	.	-4%	.	13µM*	.
Cc1ccc(C)c(OC(=O)CSc2nnc(-c3ccc4c(c3)OCO4)o2)c1	7%	.	-9%	-20%	-3%	.
COC(C[C@@H]1O[C@@H]1[C@H](O)[C@H](C)OCc1ccccc1)OC	16%	-11%	-16%	-7%	0%	-86*
Cc1[nH][nH]c(=O)c1C(c1ccc(-c2ccccc2C(=O)O)o1)c1c(C)[nH][nH]c1=O	-1%	?	-11%	89µM*	35µM*	-2
CCOc1ccc(C(c2c(O)nc(SC)[nH]c2=O)c2c(O)nc(SC)[nH]c2=O)cc1	32%	24µM*	.	-21%	.	?
COC(=O)c1ccc(NC2=CC(=O)CC(C)(C)C2)cc1	?	3.4µM*	-6%	-20%[11.4 µM]	-25%	?
O=C(CSc1nc2ccsc2c(=O)n1CC1CCC(C(=O)O)CC1)c1ccc(F)cc1 (stereo not drawn)	43%	-1%	1%	-10%	.	-2
COc1ccccc1-n1c(CNC(=O)c2ccco2)n[nH]c1=S	42%	-8%	-3%	?	-2%	0
CC(=O)N1Cc2ccccc2CC1C(=O)NCc1ccccc1F (stereo not drawn)	-4%	-5%	-5%	-15%	1%	-16
CCOc1ccc(C(O)(c2ccccc2)C(CN2CCCC2)c2ccccc2)cc1 (stereo not drawn)	8%	6µM*	-7%	14µM*	-14%	-24
CCOc1ccccc1C(=O)N(Cc1ccc(N(C)C)cc1)Cc1ccco1	?	.	-9%	25µM*	35µM*	.
O=C(O)c1ccccc1CSc1ncccc1C(=O)O	3%	-8%	-8%	20µM*	-26%	-10
CC(=O)C1N=NCC1c1ccccc1 (stereo not drawn)	22%[57 µM]	5%	.	-8%	.	0
COc1cccc(/C=N/NC(=O)C[n+]2ccccc2)c1O	39%	3%	-4%	45µM*	18µM*	-3
Cc1ccc(C)c(Cn2c(=O)n(-c3ccccc3)c(=O)c3c4c(sc32)CCCC4)c1	41%	.	3%	-4%	1%	.
CCCn1c2ccccc2c2cnn(CC(=O)NC(CCSC)C(=O)OC)c(=O)c21 (stereo not drawn)	14%	.	-6%	-2%	-2%	.
